High-throughput results: PubChem, National Center for Advancing Translational Sciences (NCATS)
Epigenetic reg: Quantitative High-Throughput Screen for Regulators of Epigenetic Control. murine LDR cells, GFP reporter derepression, 30 h. Potency, µM (titrated, usually from 53.9 µM), without a hit: top-dose GFP activation, most hits filed as activators. 280,000 compounds, 0.2% hits. AID 1865, 2009; active = well fitted activation curve with a large enough effect; inconclusive = small, poorly fitted or top-dose-only effect; also: potency is read from the fitted curve at half-maximal effect; % of control where 0% means no effect; nearly all actives have a fitted effect of over 60% in size
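Murine LDR cells carrying a silenced, genomically integrated CMV-driven GFP reporter were exposed to compound for 30 hours at 37 C. After PBS washes, GFP-positive cells (20–120 um objects) were counted by laser-scanning microplate cytometry.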
Menin MLL FP FL: qHTS Assay for Inhibitors Targeting the Menin-MLL Interaction in MLL Related Leukemias: Competition With Fluorescein Labeled MLL-derived Peptide; Fluorescence polarization, fluorescein-MLL peptide displacement from menin; FP activity change, % at 61.4 µM; 290,000 tested, under 10 active; AID 1766, 2009; active = well fitted curve in the direction sought with a large enough effect in the polarisation, not every such curve was filed as active; inconclusive = small, poorly fitted or top-dose-only effect, or effect the other way, or a change in a side signal; inactive = no such curve, though single readings can be large or run the other way; the % refers to the polarisation; also: % of control where 0% means no effect
ClpP mod: qHTS Assay for Activators of ClpP; ATP-dependent Clp protease proteolytic subunit (Bacillus subtilis (strain 168)), P80244; purified B. subtilis ClpP, FRET peptide cleavage, 20 min; Potency, µM (highest dose often 57.5 µM), for the others: top-dose activity change, negative = active; 340,000 compounds, 1.9% hits; active = well fitted falling curve with a large enough effect; inconclusive = small, poorly fitted or top-dose-only effect; inactive = no such curve, though single readings can be large or run the other way; also: potency is read from the fitted curve at half-maximal effect; the source files actives as falling curves though it sought activators and does not explain the sign; nearly all actives have a fitted effect of over 65% in size
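FRET quenching reversal measured ClpP activation: 10 microg/mL B. subtilis ClpP at pH 8 with the FRET-FV decapeptide, read at 430 nm after 320 nm excitation. The 20-min minus 0-min signal was scaled between DMSO/no-enzyme wells and ADEP (5.8 microM final).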
MLL CXXC-DNA inh: qHTS Fluorescence Polarization Assay for Inhibitors of MLL CXXC domain - DNA interaction | MLL-CXXC / FITC-HOXA9 DNA fluorescence polarization | AID 2662, 2010 | Potency, µM (titrated, usually from 115 µM), for inactives: at the top dose activity change, negative = inhibition, hits mostly inhibitors | 290,000 compounds, 0.037% hits; active = well fitted inhibition curve with a large enough effect in the polarisation, with a control signal flat, not every such curve was filed as active; inconclusive = small, poorly fitted or top-dose-only effect, or effect the other way, or a change in a side signal; inactive = no such curve, though single readings can be large or run the other way; the % refers to the polarisation; also: potency is read from the fitted curve at half-maximal effect
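Fluorescence polarization: 7 uM MLL-CXXC (stock) preincubated 5 min with compounds, then 50 nM fluorescein-HOX-A9 DNA (stock) added; 30 min ambient. Buffer 50 mM Tris-HCl pH 7.5, 50 mM NaCl, 1 mM DTT, 0.05% BSA.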
PINK1 modulator: A Quantitative High throughput Screen to Identify Chemical Modulators of PINK1 Expression. AID 624263, 2012. Potency, µM (doses to about 76.6 µM), inactives show at the highest dose activation (PINK1 increase), actives largely listed as activators. 410,000 compounds, 0.2% hits. PINK1 immunofluorescence, high-content cytometry, 24 h; active = well fitted activation curve with a large enough effect; inconclusive = small, poorly fitted or top-dose-only effect; cell line not stated here; also: potency is read from the fitted curve at half-maximal effect; % of control where 0% means no effect; nearly all actives have a fitted effect of over 65% in size
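PINK1 protein, normally rapidly degraded, was detected by immunofluorescence after 24 hour compound treatment of a stable cell line. Titration data (5 concentrations) came from laser-scanning cytometry, with CCCP-treated wells as controls.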
Menin MLL FP TR: qHTS Assay for Inhibitors Targeting the Menin-MLL Interaction in MLL Related Leukemias: Competition With Texas Red Labeled MLL-derived Mutant Peptide; O00255; Menin + Texas Red MLL mutant peptide, fluorescence polarization; Potency, µM (titrated, usually from 61.6 µM), for inactives: at the highest dose FP activity change, negative = inhibition, actives largely listed as inhibitors; 270,000 compounds, 0.23% hits; AID 1768, 2009; active = well fitted inhibition curve with a large enough effect in the polarisation, with a control signal flat, not every such curve was filed as active; inconclusive = small, poorly fitted or top-dose-only effect, or effect the other way, or a change in a side signal; inactive = no such curve, though single readings can be large or run the other way; the % refers to the polarisation; also: potency is read from the fitted curve at half-maximal effect; % of control where 0% means no effect
Starred values were filed as active, the others as inactive; [ ] = another dose, or the depositor's remark. Shown are actives, neighbours in structure and some others; about 1.9% of the full set was active somewhere.

For CCOCCCNC(=O)c1cnc2sc(N3CCCCCC3)nn2c1=O the results were Epigenetic reg 0%, ClpP mod 16µM* and PINK1 modulator 1%.
For CSc1nnc(-c2sc3cc(C(F)(F)F)cnc3c2-c2ccccc2)n1C the results were Epigenetic reg -3%, Menin MLL FP FL 3, ClpP mod 32µM*, MLL CXXC-DNA inh 3%, PINK1 modulator 1% and Menin MLL FP TR inconclusive.
For Nc1ccc2nc(-c3ccccc3)[nH]c2c1 the results were Epigenetic reg 1%, Menin MLL FP FL 3, ClpP mod inconclusive, MLL CXXC-DNA inh 3%, PINK1 modulator 0% and Menin MLL FP TR 21%.
Screening Brc1ccc[n+](CCc2ccccc2)c1 returned ClpP mod -1% and PINK1 modulator 1%.
For Oc1ccc(C=Nc2ccccc2-c2nc3ccccc3[nH]2)c(O)c1 the results were Epigenetic reg 2%, Menin MLL FP FL 0, ClpP mod -1%, MLL CXXC-DNA inh 30%, PINK1 modulator 2% and Menin MLL FP TR inconclusive.
For Brc1ccc(-c2nnc(-c3ccco3)o2)cc1 the results were Epigenetic reg 2%, Menin MLL FP FL -1, ClpP mod 37%, MLL CXXC-DNA inh -8%, PINK1 modulator 0% and Menin MLL FP TR -4%.
For O=C(CCc1ccccc1)Nc1ccc2c(c1)OCCO2 the results were Epigenetic reg 0%, Menin MLL FP FL -1, ClpP mod 28µM*, MLL CXXC-DNA inh -3%, PINK1 modulator 7% and Menin MLL FP TR -5%.
For CCOC(=O)C1=C(C)Nc2nc3ccccc3n2C1c1ccccc1 (configuration not stated) the results were Epigenetic reg 0%, Menin MLL FP FL 5, ClpP mod 35µM*, MLL CXXC-DNA inh -9%, PINK1 modulator inconclusive and Menin MLL FP TR -1%.
CCOC(=O)C(C(=O)Nc1ccccn1)C1CCCCC1 (configuration not stated) was read as Epigenetic reg 0%, Menin MLL FP FL 4, ClpP mod 28µM*, MLL CXXC-DNA inh 13%, PINK1 modulator 1% and Menin MLL FP TR 7%.
`CCCCC1=CC2=C(c3ccco3)C(=O)C(C)(OC(=O)c3cccs3)C(=O)C2=CO1` (configuration not stated) gave Epigenetic reg -1%, Menin MLL FP FL 16 and Menin MLL FP TR inconclusive.
Screening COc1ccc(NC(=O)CC2C(=O)N(c3ccc(Cl)cc3)C(=S)N2CCc2ccccn2)cc1 (configuration not stated) returned Epigenetic reg 5%, Menin MLL FP FL 4, ClpP mod -4%, MLL CXXC-DNA inh 1%, PINK1 modulator 28µM* and Menin MLL FP TR inconclusive.
For Cc1ccc2c(c1)N(C)/C(=C/c1cccc[n+]1C)S2 the results were Menin MLL FP FL 27, MLL CXXC-DNA inh -3%, PINK1 modulator inconclusive and Menin MLL FP TR 10%.
For O=C(N1CCN(Cc2ccccc2)CC1)C(Cl)(Cl)Cl the results were Epigenetic reg -3%, Menin MLL FP FL -1, ClpP mod 13µM*, MLL CXXC-DNA inh inconclusive, PINK1 modulator 4% and Menin MLL FP TR -11%.
`COc1ccc(C(=O)N=c2nc(-c3ccccc3)n(-c3ccccc3)s2)cc1` gave ClpP mod -2% and PINK1 modulator 1%.
CCCCc1nc(NCCO)c(C#N)c2c1CCCC2 was read as Epigenetic reg -3%, Menin MLL FP FL 2, ClpP mod 4%, MLL CXXC-DNA inh 6%, PINK1 modulator 0% and Menin MLL FP TR inconclusive.
`CCn1cc(C(=O)NCCc2ccc(OC)c(OC)c2)c(=O)c2cc(S(=O)(=O)N3CCOCC3)ccc21` gave Epigenetic reg 1%, Menin MLL FP FL 0, ClpP mod -1%, MLL CXXC-DNA inh 8%, PINK1 modulator 0% and Menin MLL FP TR 16µM*.
For Cc1ccc(S(=O)(=O)c2cn(C)c3cc(N4CCN(C)CC4)c(F)cc3c2=O)c(C)c1 the results were ClpP mod 5%, MLL CXXC-DNA inh 3% and PINK1 modulator 4%.
For CCCCCCc1cc2cc(C(N)=O)c(=N)oc2cc1O the results were Epigenetic reg -2%, Menin MLL FP FL inconclusive, MLL CXXC-DNA inh inconclusive and Menin MLL FP TR -14%.
`O=C(Cn1nc(-c2ccccc2Cl)ccc1=O)Nc1ccccc1-c1ccccc1` gave Epigenetic reg 0%, Menin MLL FP FL 0, ClpP mod 14µM*, MLL CXXC-DNA inh 13%, PINK1 modulator 4% and Menin MLL FP TR 0%.
For COc1ccc2[nH]c(=O)c(CN(CCN(C)C)C(=O)NCc3ccccc3)cc2c1 the results were Epigenetic reg 0%, Menin MLL FP FL 3, ClpP mod 25µM*, MLL CXXC-DNA inh -4%, PINK1 modulator 2% and Menin MLL FP TR 3%.
COCC(=O)N(Cc1cc2cc(OC)ccc2[nH]c1=O)c1ccc(C)cc1 was read as Epigenetic reg -1%, Menin MLL FP FL 0, ClpP mod 25µM*, MLL CXXC-DNA inh -11%, PINK1 modulator -1% and Menin MLL FP TR -11%.
Screening Cc1[nH]c2ccc(Br)cc2c(=O)c1CN1CCCCC1 returned Epigenetic reg -1%, Menin MLL FP FL -2, ClpP mod 0%, MLL CXXC-DNA inh -2% and Menin MLL FP TR -7%.
For Cc1nc2cc(-c3cccc(Cl)c3)nn2c(N2CCN(C(=O)c3ccco3)CC2)c1C the results were Epigenetic reg 10%, Menin MLL FP FL -3, MLL CXXC-DNA inh 74% and Menin MLL FP TR 3%.
For O=C(CSc1nc(-c2ccccc2)c(-c2ccccc2)[nH]1)NCCN1C(=O)CSC1=O the results were Epigenetic reg 1%, Menin MLL FP FL 5, ClpP mod 32µM*, MLL CXXC-DNA inh -3%, PINK1 modulator 3% and Menin MLL FP TR 21%.
For COC(=O)c1[nH]c2ccc(Cl)cc2c1NC(=O)C1CC1 the results were Epigenetic reg -1%, Menin MLL FP FL 4, ClpP mod 32µM*, MLL CXXC-DNA inh 2%, PINK1 modulator 11% and Menin MLL FP TR 8%.
Screening Nc1ccc2nc(-c3cccs3)[nH]c2c1 returned Epigenetic reg -1%, Menin MLL FP FL 3, ClpP mod 10µM*, MLL CXXC-DNA inh -4% and Menin MLL FP TR -12%.
Screening Cn1c(N)c(C(=O)COC(=O)CNC(=O)c2ccccc2Cl)c(=O)n(C)c1=O returned ClpP mod 1% and PINK1 modulator 1%.
